Our source for the binding signal values is PMC5515408, “Sequence-specific DNA binding by MYC/MAX to low-affinity non-E-box motifs”.

In all, about 4,500 sequences were measured (“log2 normalized fluorescence”: median about -0.34, highest 2% from about 3.3 on). The list comes from a sample in which the highest values are over-represented; it also holds similar and randomly drawn sequences.

Chain of MAX:MAX (p21) (P61244 other isoform, or with tags, fused parts or gaps): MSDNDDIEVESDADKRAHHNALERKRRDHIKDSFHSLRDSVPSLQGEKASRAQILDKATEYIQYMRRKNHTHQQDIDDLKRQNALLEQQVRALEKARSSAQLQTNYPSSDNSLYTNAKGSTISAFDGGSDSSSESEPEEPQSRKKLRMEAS

The experiment addresses MAX:MAX (p21) (human, UniProt P61244-2 1-151). Briefly: protein-binding microarray (anti-MAX antibody); PBM: 15 mM Tris-HCl pH 7.5, 100 mM KCl, 0.075% NP40, 7.5 mM beta-mercaptoethanol, 375 ng/ul BSA, 8 ng/ul poly(dA-dT):(dA-dT), 550 ng complex, 60 min, room tempe; high values mean tight binding. To be noted: protein: recombinant; tags: 6xHis; chain copies: 2; label: 3' end of printed strand (linker) attached to glass slide; dsDNA, one strand shown. The procedure, abridged:
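Recombinant His-tagged human MYC:MAX or MAX:MAX dimers (550 ng, expressed in E. coli) were incubated for 60 min at room temperature in Tris-KCl buffer, pH 7.5, with NP40, BSA and poly(dA-dT) competitor. The custom Agilent glass array held ~5000 unique 12-nt sequences, each spotted in triplicate and made double-stranded by primer extension. Bound protein was detected with anti-MAX and secondary antibodies and scanned at 543 nm. Binding is reported as log2 normalized fluorescence.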
Take “CCGGCTCGGACGTGGTATTAATAGCTAAGATTACTATATCGACG”: the binding signal is 1.17 log2 normalized fluorescence. In the case of “CCGGCTGACACGTGGAATTAATAGCTAAGATTACTATATCGACG” it was 3.16 log2 normalized fluorescence. With “CCGGCTGACTAATGGTATTAATAGCTAAGATTACTATATCGACG” the figure was -0.355 log2 normalized fluorescence. On to “CCGGCTGACACGCGGTCTTAATAGCTAAGATTACTATATCGACG”, for which the binding signal is 3.32 log2 normalized fluorescence. With “CCGGCTCACACGAGGTTTTAATAGCTAAGATTACTATATCGACG” the figure was 3.32 log2 normalized fluorescence; with “CCGGCTGATAGTGGGTATTAATAGCTAAGATTACTATATCGACG”, -0.372 log2 normalized fluorescence. With “CCGGCTGACCGCGCGTATTAATAGCTAAGATTACTATATCGACG” the figure was 1.24 log2 normalized fluorescence; with “CCGGCTGACACGTGTGCTTAATAGCTAAGATTACTATATCGACG”, 3.4 log2 normalized fluorescence; with “CCGGCATACACTTGGTATTAATAGCTAAGATTACTATATCGACG”, 1.54 log2 normalized fluorescence.

On to “CCGGCATTCACGTGGTATTAATAGCTAAGATTACTATATCGACG”, for which the binding signal is 3.26 log2 normalized fluorescence. On to “CCGGCTGCCACGTGATATTAATAGCTAAGATTACTATATCGACG”, for which the binding signal is 3.13 log2 normalized fluorescence.

“CCGGCAAACACGTGGTATTAATAGCTAAGATTACTATATCGACG”: the binding signal was 3.01 log2 normalized fluorescence.

As for “CCGGCCCCCACGTGGTATTAATAGCTAAGATTACTATATCGACG”, the binding signal is 3.4 log2 normalized fluorescence. In the case of “CCGGCTGGCACGTGGTGTTAATAGCTAAGATTACTATATCGACG” it was 3.4 log2 normalized fluorescence. In the case of “CCGGCTGACACGTGCGGTTAATAGCTAAGATTACTATATCGACG” it was 3.31 log2 normalized fluorescence; in that of “CCGGCTGACAACTTGTATTAATAGCTAAGATTACTATATCGACG”, -0.311 log2 normalized fluorescence; in that of “CCGGCTGAGACGTGGTCTTAATAGCTAAGATTACTATATCGACG”, 1.44 log2 normalized fluorescence. In the case of “CCGGCCTCCACGTGGTATTAATAGCTAAGATTACTATATCGACG” it was 2.94 log2 normalized fluorescence. For “CCGGCTGACACGTGGATTTAATAGCTAAGATTACTATATCGACG”, the binding signal is 3.24 log2 normalized fluorescence.

As for “CCGGCTGACACACGGTCTTAATAGCTAAGATTACTATATCGACG”, the binding signal is 1.84 log2 normalized fluorescence. On to “CCGGCTGAAACTTGGTATTAATAGCTAAGATTACTATATCGACG”, for which the binding signal was -0.705 log2 normalized fluorescence.

As to “CCGGCTGACACGGTATATTAATAGCTAAGATTACTATATCGACG”, the binding signal was 1.17 log2 normalized fluorescence.

For “CCGGCTGATAAGTGGTATTAATAGCTAAGATTACTATATCGACG”, the binding signal is -0.651 log2 normalized fluorescence. With “CCGGCCCTCACGTGGTATTAATAGCTAAGATTACTATATCGACG” the figure was 3.26 log2 normalized fluorescence; with “CCGGCCAGCACGTGGTATTAATAGCTAAGATTACTATATCGACG”, 3.24 log2 normalized fluorescence. On to “CCGGCGTACACGTGGTATTAATAGCTAAGATTACTATATCGACG”, for which the binding signal is 3.3 log2 normalized fluorescence. With “CCGGCTGAAGACGGGTATTAATAGCTAAGATTACTATATCGACG” the figure was -0.654 log2 normalized fluorescence; with “CCGGCTCACACGTGTTATTAATAGCTAAGATTACTATATCGACG”, 3.29 log2 normalized fluorescence; with “CCGGCGTACACGTGGTCTTAATAGCTAAGATTACTATATCGACG”, 3.35 log2 normalized fluorescence.

Consider “CCGGCTGATGCCCTGTATTAATAGCTAAGATTACTATATCGACG”, for which the binding signal was -0.309 log2 normalized fluorescence. With “CCGGCTCACACGTGGTTTTAATAGCTAAGATTACTATATCGACG” the figure was 3.32 log2 normalized fluorescence; with “CCGGCTTTCACATGGTATTAATAGCTAAGATTACTATATCGACG”, 3.34 log2 normalized fluorescence; with “CCGGCTGACACGTATCATTAATAGCTAAGATTACTATATCGACG”, 1.42 log2 normalized fluorescence. For “CCGGCGCAAACGTGGTATTAATAGCTAAGATTACTATATCGACG”, the binding signal was 2.98 log2 normalized fluorescence. In the case of “CCGGCTGACACGTGAGCTTAATAGCTAAGATTACTATATCGACG” it was 3.09 log2 normalized fluorescence; in that of “CCGGCTGATGGGTAGTATTAATAGCTAAGATTACTATATCGACG”, -0.121 log2 normalized fluorescence.

As for “CCGGCCGACACGTCGTATTAATAGCTAAGATTACTATATCGACG”, the binding signal was 2.07 log2 normalized fluorescence. With “CCGGCTGACACGTGGTATTAATAGCTAAGATTACTATATCGACG” the figure was 3.19 log2 normalized fluorescence; with “CCGGCCGCGACGTGGTATTAATAGCTAAGATTACTATATCGACG”, 2.79 log2 normalized fluorescence; with “CCGGCCGGCACGTGGTGTTAATAGCTAAGATTACTATATCGACG”, 3.21 log2 normalized fluorescence. For “CCGGCTGAGGAGAGGTATTAATAGCTAAGATTACTATATCGACG”, the binding signal is -0.732 log2 normalized fluorescence. Turning to “CCGGCCGACACGTGATATTAATAGCTAAGATTACTATATCGACG”, the binding signal is 3.43 log2 normalized fluorescence. With “CCGGCTGACACGTGAGGTTAATAGCTAAGATTACTATATCGACG” the figure was 3.37 log2 normalized fluorescence; with “CCGGCTTGCACGTGGTATTAATAGCTAAGATTACTATATCGACG”, 3.31 log2 normalized fluorescence; with “CCGGCTAGCACGTGGCATTAATAGCTAAGATTACTATATCGACG”, 3.24 log2 normalized fluorescence.

Regarding “CCGGCTGAGGACTTGTATTAATAGCTAAGATTACTATATCGACG”, the binding signal is -0.44 log2 normalized fluorescence. In the case of “CCGGCTGAGGACATGTATTAATAGCTAAGATTACTATATCGACG” it was 0.549 log2 normalized fluorescence.

Take “CCGGCTGAATGTGGGTATTAATAGCTAAGATTACTATATCGACG”: the binding signal is 0.753 log2 normalized fluorescence. With “CCGGCTGACACGTGATATTAATAGCTAAGATTACTATATCGACG” the figure was 3.05 log2 normalized fluorescence; with “CCGGCCTTCACGTGGTATTAATAGCTAAGATTACTATATCGACG”, 3.1 log2 normalized fluorescence.

“CCGGCTGACACGTGCCCTTAATAGCTAAGATTACTATATCGACG”: the binding signal is 3.16 log2 normalized fluorescence. In the case of “CCGGCTGACACGTAGCTTTAATAGCTAAGATTACTATATCGACG” it was 1.51 log2 normalized fluorescence; in that of “CCGGCTGACTCACTGTATTAATAGCTAAGATTACTATATCGACG”, -0.209 log2 normalized fluorescence; in that of “CCGGCTGCCACGTGCTTTTAATAGCTAAGATTACTATATCGACG”, 3.14 log2 normalized fluorescence. With “CCGGCTGACCTGTGGTATTAATAGCTAAGATTACTATATCGACG” the figure was 0.594 log2 normalized fluorescence. Take “CCGGCCGACACGCGGTATTAATAGCTAAGATTACTATATCGACG”: the binding signal was 2.86 log2 normalized fluorescence. In the case of “CCGGCTGACACGTGCTCTTAATAGCTAAGATTACTATATCGACG” it was 3.24 log2 normalized fluorescence.

Turning to “CCGGCTGCCACGTGTTATTAATAGCTAAGATTACTATATCGACG”, the binding signal is 3.28 log2 normalized fluorescence. With “CCGGCTGAAACTCGGTATTAATAGCTAAGATTACTATATCGACG” the figure was -0.697 log2 normalized fluorescence.

Regarding “CCGGCTGACACGTGTGATTAATAGCTAAGATTACTATATCGACG”, the binding signal is 3.24 log2 normalized fluorescence.

Turning to “CCGGCTGCCACGTGCGATTAATAGCTAAGATTACTATATCGACG”, the binding signal is 3.47 log2 normalized fluorescence. In the case of “CCGGCTGAGCATCTGTATTAATAGCTAAGATTACTATATCGACG” it was 0.186 log2 normalized fluorescence. In the case of “CCGGCTGAGATCACGTATTAATAGCTAAGATTACTATATCGACG” it was 0.425 log2 normalized fluorescence; in that of “CCGGCTGACTCGTGCTATTAATAGCTAAGATTACTATATCGACG”, 3.13 log2 normalized fluorescence; in that of “CCGGCTGACCTGATGTATTAATAGCTAAGATTACTATATCGACG”, 0.381 log2 normalized fluorescence. Turning to “CCGGCTACTACGTGGTATTAATAGCTAAGATTACTATATCGACG”, the binding signal is 1.83 log2 normalized fluorescence.

Regarding “CCGGCTGATCTCACGTATTAATAGCTAAGATTACTATATCGACG”, the binding signal is -0.038 log2 normalized fluorescence. “CCGGCTGACGGGCGGTATTAATAGCTAAGATTACTATATCGACG”: the binding signal was -0.202 log2 normalized fluorescence.
